High-throughput results (PubChem)
Hits are enriched below; roughly 5.8% of the tested compounds scored in any of these assays.
RORgamma inh: qHTS for inhibitors of ROR gamma transcriptional activity | Drosophila S2 Gal4-RORgamma UAS-luciferase reporter, 20 h | 5.4% of 310,000 active | Potency, µM (top dose mostly 53.6 µM), for the others: top-dose activity change, negative = inhibition, usual class: inhibitors | Nuclear receptor ROR-gamma (Mus musculus), P51450; further: potency means the concentration at half of the fitted maximal effect; on the % scale 0 is the no-effect control and ±100 the full control effect; nearly all actives have a fitted effect of over 60% in size
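Using a luciferase readout, inhibitors were identified by reduced reporter activity in Drosophila cells coexpressing a copper-inducible Gal4–ROR gamma fusion and UAS-driven Photinus luciferase, incubated 20 hr after 700 uM copper sulfate.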
TRPV1 agonist: HTS Assay for Compounds that Act as Agonists of the Vanilloid Receptor 1; Transient receptor potential cation channel subfamily V member 1 (Homo sapiens), Q8NER1; 0.19% of 320,000 active; TRPV1-expressing cells, Fluo-8 calcium influx, agonist mode; AID 540275, 2011; activation, % at 8.33 µM; in the data active means activation above about 80%; inconclusive means between about 30% and that limit; further: 0% is about no effect
Target sequence (Q8NER1 whole entry, looked up): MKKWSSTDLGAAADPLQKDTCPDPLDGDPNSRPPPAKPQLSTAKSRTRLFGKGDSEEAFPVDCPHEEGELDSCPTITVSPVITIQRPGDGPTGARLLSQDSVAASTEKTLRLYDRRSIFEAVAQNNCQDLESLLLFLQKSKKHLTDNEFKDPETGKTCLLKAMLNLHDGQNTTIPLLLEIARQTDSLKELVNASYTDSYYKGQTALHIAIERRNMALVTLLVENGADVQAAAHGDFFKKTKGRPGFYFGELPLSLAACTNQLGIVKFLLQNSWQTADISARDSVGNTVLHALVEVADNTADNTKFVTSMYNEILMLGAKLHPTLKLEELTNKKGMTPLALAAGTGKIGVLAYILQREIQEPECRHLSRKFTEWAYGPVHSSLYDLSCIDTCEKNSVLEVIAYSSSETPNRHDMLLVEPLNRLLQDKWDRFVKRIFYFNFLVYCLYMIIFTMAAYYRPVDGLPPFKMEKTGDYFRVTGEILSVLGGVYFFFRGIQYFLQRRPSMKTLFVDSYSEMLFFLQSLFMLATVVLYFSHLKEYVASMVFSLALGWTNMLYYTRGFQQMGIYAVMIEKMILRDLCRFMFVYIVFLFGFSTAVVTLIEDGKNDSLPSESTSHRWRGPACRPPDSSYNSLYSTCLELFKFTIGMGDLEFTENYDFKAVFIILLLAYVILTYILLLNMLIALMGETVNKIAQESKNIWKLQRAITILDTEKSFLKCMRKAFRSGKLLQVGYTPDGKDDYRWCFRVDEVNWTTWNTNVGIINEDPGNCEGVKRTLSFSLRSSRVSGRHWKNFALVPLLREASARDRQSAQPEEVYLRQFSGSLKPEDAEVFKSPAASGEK
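TRPV1-expressing cells were cultured overnight at 35.5C and loaded with Fluo-8 calcium dye for 40 to 90 min at room temperature. After a 10 s baseline, compound was added and calcium influx was read kinetically for 3 min (ex 480/em 520 nm).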
TRPV1 potentiator: HTS Assay for Compounds that Act as Potentiators of the Vanilloid Receptor 1 | Transient receptor potential cation channel subfamily V member 1 (Homo sapiens), Q8NER1 | AID 540277, 2011 | potentiation, % at 8.33 µM | TRPV1-expressing cells, Fluo-8 calcium influx, capsaicin EC20 potentiation | 0.02% of 320,000 active; in the data active means potentiation above about 80%; inconclusive means between about 30% and that limit; further: 0% is about no effect
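Fluo-8 calcium influx in TRPV1-expressing cells, kinetic read (ex 480/em 520 nm). Compound added and read 3 min for agonist activity, followed by capsaicin at EC20 final and 2 min further read for enhancement.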
uPA generation: qHTS for Inhibitors of Cell Surface uPA Generation; cell surface uPA generation assay, qHTS; Potency, µM (titrated, usually from 38.3 µM), for inactives: at the highest dose activity change, negative = inhibition, hits mostly inhibitors; 0.31% of 330,000 active; AID 540303, 2011; active means well fitted inhibition curve with a large enough effect; inconclusive means small, poorly fitted or top-dose-only effect; inactive means no such curve, though single readings can be large or run the other way; tested in mouse RAW 264.7 cells; further: potency means the concentration at half of the fitted maximal effect; on the % scale 0 is the no-effect control and ±100 the full control effect; nearly all actives have a fitted effect of over 55% in size
Gal4-VP16 FLuc: VP16 counterscreen qHTS for inhibitors of ROR gamma transcriptional activity; Potency, µM (titrated, usually from 53.6 µM), for inactives: at the top dose activity, negative = inhibition, usual class: inhibitors; 3.5% of 310,000 active; Drosophila S2 Gal4-VP16 UAS-luciferase, luminescence, 20 h;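 further: Gal4-VP16 expression switched on by copper sulfate through the metallothionein promoter; potency means the concentration at half of the fitted maximal effect; on the % scale 0 is the no-effect control and ±100 the full control effect; nearly all actives have a fitted effect of over 50% in size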
Active calls of the source: *; ! = not active in a repeat; [ ] = another dose, or the depositor's remark. Unless noted, the call rests on the fitted dose curve; in most records, active means well fitted curve in the direction sought with a large enough effect; inconclusive means small, poorly fitted or top-dose-only effect, or another doubt; inactive means no such curve, though single readings can be large; an effect the other way counts as inactive or inconclusive.

Results for Cc1nc(N2CCOCC2)c2nc(-c3ccccc3)n(CCN3CCOCC3)c2n1 ?
RORgamma inh: -8.9%; Gal4-VP16 FLuc: 4.8%

How did COc1ccccc1C(=O)N/N=C1/NC(=O)CC(C(=O)Nc2ccccc2)S1 (stereo unspecified) do in these assays?
RORgamma inh: -10.5%; TRPV1 agonist: -0.3; TRPV1 potentiator: inconclusive; uPA generation: 15.5%; Gal4-VP16 FLuc: 3.9%

How did O=S(=O)(Nc1ccc(Br)cc1)N1CCOCC1 do in these assays?
TRPV1 agonist: -0.1; TRPV1 potentiator: -2.5; uPA generation: -1.5%

Results for O=C(NC(=S)NCCc1ccccc1)c1ccccc1F ?
RORgamma inh: 17.8µM*; TRPV1 agonist: inconclusive; TRPV1 potentiator: -6.9; uPA generation: -7.4%; Gal4-VP16 FLuc: inconclusive

Results for CCOc1ccc(NC(=O)COc2ccc(C(=O)NCCc3ccccc3)cc2)cc1 ?
RORgamma inh: -22.7%; TRPV1 agonist: 3.8; TRPV1 potentiator: 3.1; uPA generation: 1.2%; Gal4-VP16 FLuc: -9.2%

How did COC(=O)c1ccc(NC(=S)NC2CCCCC2)cc1 do in these assays?
RORgamma inh: 7.08µM*; TRPV1 agonist: inconclusive; TRPV1 potentiator: -15.2; Gal4-VP16 FLuc: inconclusive

Results for NC(=S)Nc1ccc(F)c(F)c1F ?
RORgamma inh: -16.8%; TRPV1 agonist: -2.2; TRPV1 potentiator: 13.9; uPA generation: -5.1%; Gal4-VP16 FLuc: 0.9%

What do the screens show for `COc1ccc(CNCC(=O)Nc2cc(OC)cc(OC)c2)cc1`?
RORgamma inh: 50.6%; TRPV1 agonist: -10.0; TRPV1 potentiator: -23.4; uPA generation: 8.9%; Gal4-VP16 FLuc: -4.5%

How did O=C(N/N=C\c1cccc(F)c1)c1ccc(-c2ccccc2)cc1 do in these assays?
RORgamma inh: 0.7%; TRPV1 agonist: 2.4; TRPV1 potentiator: 2.2; uPA generation: 6.3%; Gal4-VP16 FLuc: 2.0%

What do the screens show for `O=C(C1CCC(Cn2c(=S)[nH]c3ccccc3c2=O)CC1)N1CCN(c2ccccn2)CC1` (stereo unspecified)?
RORgamma inh: 5.62µM*; TRPV1 agonist: 4.8; TRPV1 potentiator: 0.4; uPA generation: 2.3%; Gal4-VP16 FLuc: inconclusive

What do the screens show for `CCOC(=O)c1ccc(NC(=O)CC2OCCN(CC)C2=O)cc1` (stereo unspecified)?
RORgamma inh: 20µM*; TRPV1 agonist: -0.8; TRPV1 potentiator: -6.5; uPA generation: 0.3%; Gal4-VP16 FLuc: inconclusive

Results for COc1cccc2nc3cc(C)c(C)cc3nc12 ?
RORgamma inh: 10µM*; TRPV1 agonist: 5.9; TRPV1 potentiator: -21.6; uPA generation: 3.16µM*; Gal4-VP16 FLuc: inconclusive

How did O=C(NC(=O)c1c(F)cccc1F)Nc1cccc(Oc2ncc(Cl)cn2)c1 do in these assays?
uPA generation: 3.8%

How did CS(=O)(=O)c1ncc(Cl)c(C(=O)Nc2ccc3ccccc3c2)n1 do in these assays?
RORgamma inh: 2.82µM*; TRPV1 agonist: -3.4; TRPV1 potentiator: 1.8; uPA generation: -19.1%; Gal4-VP16 FLuc: 4.47µM*

Results for Cc1ccnc(NC(=O)Nc2ccc(F)cc2)c1 ?
RORgamma inh: inconclusive; TRPV1 agonist: -3.6; TRPV1 potentiator: 2.0; uPA generation: 1.7%; Gal4-VP16 FLuc: -14.1%

Results for Cc1onc(-c2c(F)cccc2Cl)c1C(=O)OCC(=O)Nc1cccc(S(=O)(=O)N(C)C)c1 ?
uPA generation: -3.3%

Results for Cc1nn(-c2nnc(C)c(=O)[nH]2)c(C)c1SCC(=O)Nc1ccc(C(C)C)cc1 ?
RORgamma inh: 1.12µM*; TRPV1 agonist: 0.6; TRPV1 potentiator: inconclusive; uPA generation: 5.0%; Gal4-VP16 FLuc: 19.3%

What do the screens show for `COC(=O)c1cc(S(=O)(=O)NCc2ccc(S(N)(=O)=O)cc2)oc1C`?
RORgamma inh: 6.4%; TRPV1 agonist: 1.7; TRPV1 potentiator: -0.8; uPA generation: -0.2%; Gal4-VP16 FLuc: -4.1%

What do the screens show for `C=C[C@@]1(C)CC[C@H]2C(=CC[C@@H]3[C@]2(C)CCC[C@@]3(C)C(=O)O)C1`?
RORgamma inh: -68.3%; Gal4-VP16 FLuc: 0.2%

How did C=CCNC(=S)N(Cc1ccccc1)Cc1ccc(F)cc1 do in these assays?
RORgamma inh: 17.8µM*; TRPV1 agonist: 12.5; TRPV1 potentiator: -15.8; uPA generation: -5.9%; Gal4-VP16 FLuc: -28.2%

Results for CC(=O)Nc1cccc(Nc2nc(-c3ccccc3F)nc3ccccc23)c1 ?
RORgamma inh: 7.0%; TRPV1 agonist: 96.2*; TRPV1 potentiator: -15.2; uPA generation: -1.2%; Gal4-VP16 FLuc: -5.6%

Results for COc1ccc(OC)c(S(=O)(=O)Nc2ccc(O)c3ccccc23)c1 ?
RORgamma inh: 10µM*; TRPV1 agonist: 0.6; TRPV1 potentiator: 0.2; uPA generation: -14.5%; Gal4-VP16 FLuc: 3.6%[0.365 µM]

How did CC1(C)Cc2c(sc3[nH]c(=S)n(Cc4ccco4)c(=O)c23)CO1 do in these assays?
RORgamma inh: 1µM*; TRPV1 agonist: 1.5; TRPV1 potentiator: -4.5; uPA generation: -18.6%; Gal4-VP16 FLuc: 1.41µM*

How did COc1cccc(NS(=O)(=O)c2ccc(Br)s2)c1 do in these assays?
RORgamma inh: 3.55µM*; TRPV1 agonist: 89.2*; TRPV1 potentiator: 3.4; uPA generation: 1.7%; Gal4-VP16 FLuc: 4.47µM*

How did O=C(CCN1CCc2ccccc2C1)c1ccc2c(c1)OCCO2 do in these assays?
RORgamma inh: 3.16µM*; TRPV1 agonist: -2.3; TRPV1 potentiator: 7.3; uPA generation: -6.5%; Gal4-VP16 FLuc: 4.47µM*

What do the screens show for `O=C(O)CNC(=O)c1ccc(NC(=O)/C(=C/c2ccccc2)NC(=O)c2ccccc2Br)cc1`?
RORgamma inh: -0.1%; TRPV1 agonist: -2.8; TRPV1 potentiator: 13.3; uPA generation: 6.8%; Gal4-VP16 FLuc: -4.5%

What do the screens show for `FC(F)(F)c1cccc(NC(=S)NCCc2ccccn2)c1`?
RORgamma inh: 3.98µM*; TRPV1 agonist: -11.9; TRPV1 potentiator: 6.8; uPA generation: -6.2%; Gal4-VP16 FLuc: 11.2µM*

Results for O=C(Nc1cccc(Cl)c1Cl)c1cc(S(=O)(=O)NCCc2ccccc2)ccc1F ?
RORgamma inh: 5.01µM*; TRPV1 agonist: 4.4; TRPV1 potentiator: 15.4; uPA generation: -2.1%; Gal4-VP16 FLuc: 3.9%

How did Cc1nc(NC(=S)NC(=O)c2cncc(Br)c2)ccc1Br do in these assays?
RORgamma inh: -44.9%; TRPV1 agonist: -6.0; TRPV1 potentiator: 4.0; uPA generation: 8.1%; Gal4-VP16 FLuc: 1.3%

What do the screens show for `C/C(=N\NC(=O)c1nnn(-c2nonc2N)c1CN(C)c1ccccc1)c1ccccc1O`?
RORgamma inh: 1.58µM*; TRPV1 agonist: -1.3; TRPV1 potentiator: 2.6; uPA generation: 2.2%; Gal4-VP16 FLuc: 3.98µM*

Results for CC1CCN(C(=S)c2ccc(N(C)C)cc2)CC1 ?
RORgamma inh: 12.6µM*; TRPV1 agonist: 0.7; TRPV1 potentiator: -0.1; uPA generation: -1.0%; Gal4-VP16 FLuc: -25.9%
